{"source": "ChEMBL document CHEMBL3988442", "about": "“University of Dundee, Small-Polar-MMV Screening Library” (2021)", "note": "Screen size: about 48,000 compounds; about 13,000 (27%) showed an effect of 50% or more. The list shows a part of the results."}
{"tested_on": "Wolbachia pipientis", "experiment": "Anti-Wolbachia Cell-Based Screen", "assay_type": "functional", "parameters": "scale not given: in the data most compounds retested in dose-response had high values", "details": "5 µM", "units": {"Percent Effect": "%"}}
{"smiles": "CN1C(=O)CC(c2cnn(C)c2)C12CCN(C(=O)c1ccc[nH]1)CC2", "note": "(configuration not stated)", "Percent Effect": -12.5}
{"smiles": "Cc1cccc2c1cnn2CCCNC(=O)C(C)C", "Percent Effect": -3.766}
{"smiles": "CC(C)NC(=O)N1CCC(c2nnc3n2CCNC3)CC1", "Percent Effect": 121.8}
{"smiles": "O=C(NC[C@H]1OC[C@@H](NC2CCOCC2)[C@@H]1O)C1CCCC1", "Percent Effect": -16.92}
{"smiles": "c1cc(CNCc2ccnc(N3CCCCC3)c2)c2c(c1)OCCCO2", "Percent Effect": -27.55}
{"smiles": "COc1c(C)cc(CNCc2ccnc(N3CCOCC3)c2)cc1C.Cl", "Percent Effect": 93.56}
{"smiles": "Cc1cc(C)cc(N(CCC#N)C(=O)CN2CCCC2c2cccs2)c1", "note": "(configuration not stated)", "Percent Effect": -27.93}
{"smiles": "CC(C)(CO)Nc1ccc(-c2nc(-c3ccccc3F)no2)cn1", "Percent Effect": -13.37}
{"smiles": "O=C(CCc1ccc(Br)cc1F)NS(=O)(=O)c1ccc2c(c1)OCCO2", "Percent Effect": -3.282}
{"smiles": "Cc1nc(O)c2nnn(C[C@H]3CCCN3C(=O)c3ccccc3C)c2n1", "Percent Effect": 143.4}
{"smiles": "O=C(c1ccco1)N1CCOCC2(C1)CN(c1ccoc1)C(=O)CO2", "note": "(configuration not stated)", "Percent Effect": 100.8}
{"smiles": "O=C(O)C(F)(F)F.c1cnc(N2CC3(CCN(CC4CCOC4)CC3)c3ccccc32)nc1", "note": "(configuration not stated)", "Percent Effect": -15.18}
{"smiles": "CCN1CCCC(c2nc(O)c3cc(C)ccc3n2)C1", "note": "(configuration not stated)", "Percent Effect": 115.3}
{"smiles": "Cc1nc(C)c(COc2ccc(S(=O)(=O)N(C)C)cc2)s1", "Percent Effect": 94.55}
{"smiles": "O=C(Cc1ccccn1)N1CCC2(CCCN(CC3CCOCC3)C2)C1", "note": "(configuration not stated)", "Percent Effect": -4.093}
{"smiles": "O=C1NCC2(CCCN(Cc3ccccc3F)C2)Oc2ccccc21", "note": "(configuration not stated)", "Percent Effect": -7.876}
{"smiles": "CN1CCN(C[C@@H]2OC[C@H]3CN(Cc4cccc(F)c4)CC[C@H]32)CC1.O=C(O)C(F)(F)F.O=C(O)C(F)(F)F.O=C(O)C(F)(F)F", "Percent Effect": -7.407}
{"smiles": "O=C1N(c2ccc(Br)cc2)Cc2nc(=O)[nH]n21", "Percent Effect": 13.29}
{"smiles": "COCCN1CCC(NC(=O)C2(c3cc(C)cc(C)c3)CC2)CC1", "Percent Effect": 0.6832}
{"smiles": "Cc1ccc(C(NC(=O)Cn2cc(C3CC3)nn2)C2CC2)cc1", "note": "(configuration not stated)", "Percent Effect": -17.63}
{"smiles": "O=C(c1nnn(-c2ccc(C(F)(F)F)cc2)n1)N1CC(O)C1", "Percent Effect": 9.515}
{"smiles": "CCCn1cnc2c1CN(S(=O)(=O)Cc1ccccc1)[C@H](C(=O)OC)C2", "Percent Effect": -5.674}
{"smiles": "C[S+]([O-])c1nncn1CCCc1ccc(Cl)cc1", "note": "(configuration not stated)", "Percent Effect": 1.023}
{"smiles": "COc1cc2c(cc1C1CC(=O)NCc3nc(N(C)C)sc31)CCC2", "note": "(configuration not stated)", "Percent Effect": -15.52}
{"smiles": "CC(NC(=O)c1ccnn1C)c1ccc(OCC2CC2)c(F)c1", "note": "(configuration not stated)", "Percent Effect": 28.88}
{"smiles": "Cc1cc(C)nc(NCc2cc3n(n2)CCCN(C(=O)C2CCC2)C3)n1", "Percent Effect": 104.2}
{"smiles": "O=C(O)C(F)(F)F.O=C(O)C(F)(F)F.c1ccc(CN2CCC3(CC2)CCN(c2ccccn2)C3)nc1", "Percent Effect": 79.01}
{"smiles": "O=C(NCCCc1ccc(F)cc1)c1ccc(N2CCOCC2)cc1", "Percent Effect": -12.9}
{"smiles": "COc1c(CNCCC(=O)NC2CCCCC2)c(C(C)C)nn1C", "Percent Effect": 109.1}
{"smiles": "Cc1nc(CN2CCC3(CCN(Cc4nccn4C)CC3)C2=O)cs1.O=C(O)C(F)(F)F.O=C(O)C(F)(F)F", "Percent Effect": 106}
{"smiles": "Cc1nccn1-c1ccc(CNS(=O)(=O)N2CCC(C)CC2)cn1", "Percent Effect": 2.013}
{"smiles": "CN(C)S(=O)(=O)N1C[C@@H]2CC[C@H](C1)N(Cc1ccc3nsnc3c1)C2", "Percent Effect": 4.433}
{"smiles": "COc1cccc(CNC(=O)NC2(c3nc(C)no3)CCCCC2)c1", "Percent Effect": -3.756}
{"smiles": "Cc1cc(C)cc(CN2C[C@@H]3OCCN(CC(=O)N(C)C)[C@@H]3C2)c1.O=C(O)C(F)(F)F", "Percent Effect": 122.5}
{"smiles": "CN1CCN(Cc2cccnc2)C2(CCN(C3CCOCC3)C2)C1=O.O=C(O)C(F)(F)F.O=C(O)C(F)(F)F.O=C(O)C(F)(F)F", "note": "(configuration not stated)", "Percent Effect": 4.033}
{"smiles": "CCS(=O)(=O)N1Cc2nnn(C)c2C(COCCN(C)C)C1.O=C(O)C(F)(F)F", "note": "(configuration not stated)", "Percent Effect": 7.645}
{"smiles": "CSCC[C@@H](CO)n1ccnc1-c1ccc(C)o1", "Percent Effect": -18.99}
{"smiles": "Oc1nc(N2CCOCC2)nc2c1CCN(Cc1ccc(F)cc1)CC2", "Percent Effect": 116.9}
{"smiles": "CN(CCN1CCCCCC1)C(=O)c1cc(CN2CCC(O)CC2)on1", "Percent Effect": -8.784}
{"smiles": "COC(=O)N1CCC(c2nnc(Cn3ccnc3)n2C)CC1", "Percent Effect": 110.5}
{"smiles": "CC(C)(C)c1cnc(CNCC2CCCN2c2cccnn2)o1", "note": "(configuration not stated)", "Percent Effect": 10.11}
{"smiles": "COc1ncccc1C(=O)NCC(C)Oc1cccnc1", "note": "(configuration not stated)", "Percent Effect": -11.32}
{"smiles": "CN(C)CCN1CCOCC2(CCCN(C(=O)c3ccoc3)C2)C1.O=C(O)C(F)(F)F.O=C(O)C(F)(F)F", "note": "(configuration not stated)", "Percent Effect": -7.918}
{"smiles": "O=C(CCNc1ncccn1)NCCc1ccn(-c2ccccc2)n1", "Percent Effect": 0.9035}
{"smiles": "COCc1c(C(=O)NC2CCCC2)nnn1-c1ccc(C)cc1", "Percent Effect": -4.164}
{"smiles": "CCc1nnc2n1CCN(CC(O)CN1CCC(C)CC1)C2", "note": "(configuration not stated)", "Percent Effect": -4.838}
{"smiles": "CNC(=O)c1cccc(CN2CCC(N(C)Cc3ncc(C)o3)C2)c1", "note": "(configuration not stated)", "Percent Effect": 18.32}
{"smiles": "CN(CCc1cnn(C)c1)C(=O)C1COc2ccccc2C1", "note": "(configuration not stated)", "Percent Effect": 12.32}
{"smiles": "O=C(CCc1cccc(F)c1F)N1CCN(Cc2ccco2)CC1", "Percent Effect": 9.986}
{"smiles": "CN1CCCN(c2nccc(-c3c[nH]nc3C3CCCCC3)n2)CC1", "Percent Effect": 25.46}
{"smiles": "CCc1nc(C)c(C(C)N(C)CCc2ccncc2)s1", "note": "(configuration not stated)", "Percent Effect": 1.512}
{"smiles": "Cc1ncccc1OC1(C(=O)NCCC2CCCN2C)CCNCC1", "note": "(configuration not stated)", "Percent Effect": 17.07}
{"smiles": "CCC1COCCN1C(=O)NCc1cccc(-c2cnn(C)c2)c1", "note": "(configuration not stated)", "Percent Effect": -16.85}
{"smiles": "CCOc1ccc(C(=O)N2CCCC2c2c(C)nn(C)c2OC)cn1", "note": "(configuration not stated)", "Percent Effect": 122.4}
{"smiles": "Cc1cc(C)n(-c2ccnc(N3CCC(C(=O)N4CCCC4)CC3)n2)n1", "Percent Effect": 4.916}
{"smiles": "CCc1cc(N(C)Cc2nonc2C)nc(N(C)C)n1", "Percent Effect": 93.32}
{"smiles": "Cn1cc(C(=O)N2CCCC2c2ccc3c(c2)OCCO3)ccc1=O", "note": "(configuration not stated)", "Percent Effect": 14.96}
{"smiles": "CSCC(C)(O)CNC(=O)c1cccc(Cl)c1Cl", "note": "(configuration not stated)", "Percent Effect": -18.01}
{"smiles": "Cc1ccccc1CNC(=O)N1CCC(n2cncn2)CC1", "Percent Effect": 111.6}
{"smiles": "Cc1nc(C)n(CC2CCCN(Cc3cccc(C#N)c3)C2)n1", "note": "(configuration not stated)", "Percent Effect": -5.879}
{"smiles": "Cc1ccsc1CN(CCN(C)C)C(=O)C1=NNC(=O)CC1", "Percent Effect": -65.43}
{"smiles": "Cn1cc(CN(CC2(O)CNCCOC2)C2CCCCC2)cn1", "note": "(configuration not stated)", "Percent Effect": 106.6}
{"smiles": "Cc1nnc2n1CCN(Cc1csc(CC(=O)N(C)C)n1)C2", "Percent Effect": -5.269}
{"smiles": "CCCn1ncc(C2CC(=O)NCc3nc4cc(C)ccn4c32)c1C", "note": "(configuration not stated)", "Percent Effect": 7.732}
{"smiles": "COc1cccc(CC(=O)N2CCc3ncnc(NCCO)c3CC2)c1", "Percent Effect": -0.2896}
{"smiles": "Cc1cc(NC(=O)CN(c2ccccc2)C(C)C)on1", "Percent Effect": -6.846}
{"smiles": "CS(=O)(=O)N1CCC(N2CCCC2c2ccccn2)CC1", "note": "(configuration not stated)", "Percent Effect": -15.97}
